Results reported in publication PMC7862700, “An all-to-all approach to the identification of sequence-specific readers for epigenetic DNA modifications on cytosine”.

Legend:
Test in all cases: DAPPL (digital affinity profiling via proximity ligation, sequencing); 10 mM Tris-HCl pH 7.5, 50 mM NaCl, 1 mM DTT, 4% glycerol, room temperature, 30 min; GST-TFs on glutathione beads, 16-mer random dsDNA library, 0.1% formaldehyde crosslink after washing; high values mean tight binding
Details in all cases: protein: recombinant; tags: N-terminal GST; dsDNA, one strand shown
FLI1 = molecular target: T1, FLI1 (Homo sapiens, UniProt Q01543 1-452)
T1 sequence: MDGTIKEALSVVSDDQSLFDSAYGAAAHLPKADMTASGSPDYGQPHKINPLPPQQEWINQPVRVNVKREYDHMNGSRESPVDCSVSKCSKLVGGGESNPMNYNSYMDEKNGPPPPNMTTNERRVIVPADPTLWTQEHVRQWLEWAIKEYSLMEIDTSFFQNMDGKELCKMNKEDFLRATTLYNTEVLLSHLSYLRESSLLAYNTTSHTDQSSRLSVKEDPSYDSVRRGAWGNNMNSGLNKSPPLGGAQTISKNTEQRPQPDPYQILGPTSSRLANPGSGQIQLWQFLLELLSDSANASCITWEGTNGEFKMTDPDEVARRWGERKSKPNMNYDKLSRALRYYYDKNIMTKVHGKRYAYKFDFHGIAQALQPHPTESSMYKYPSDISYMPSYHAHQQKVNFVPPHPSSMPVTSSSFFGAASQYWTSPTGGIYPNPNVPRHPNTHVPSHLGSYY
Method in brief: (§1)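 Binding signal is defined as a hexamer's read frequency for one factor over its frequency for the tag-only sample. To obtain reads, GST-fused human transcription factors were expressed in yeast, captured on glutathione beads, barcoded with DNA and pooled with that sample. Pools met 200 nmole of a 16-mer random double-stranded DNA library in Tris/NaCl/DTT/glycerol buffer for 30 min at room temperature before washing, 0.1% formaldehyde crosslinking, proximity ligation (BsaI/T4 ligase, 1 h, 37 °C), PCR and Illumina NextSeq500 sequencing.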

ELK1 = molecular target: T2, ELK1 (Homo sapiens, UniProt P19419 1-428)
T2 sequence: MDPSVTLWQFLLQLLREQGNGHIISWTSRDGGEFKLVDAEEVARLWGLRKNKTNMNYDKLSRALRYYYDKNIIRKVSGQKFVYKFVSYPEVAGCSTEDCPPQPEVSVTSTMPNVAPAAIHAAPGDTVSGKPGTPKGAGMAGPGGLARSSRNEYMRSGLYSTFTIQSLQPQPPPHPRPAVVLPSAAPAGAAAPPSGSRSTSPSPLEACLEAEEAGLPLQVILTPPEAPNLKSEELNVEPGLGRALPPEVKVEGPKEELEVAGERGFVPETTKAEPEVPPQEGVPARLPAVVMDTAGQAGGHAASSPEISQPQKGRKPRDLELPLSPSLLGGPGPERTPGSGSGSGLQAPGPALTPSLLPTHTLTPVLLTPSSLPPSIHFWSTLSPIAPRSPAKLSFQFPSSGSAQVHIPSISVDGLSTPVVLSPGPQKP
Method in brief: as §1

GABPA = molecular target: T3, GABPA (Homo sapiens, UniProt Q06546 1-454)
T3 sequence: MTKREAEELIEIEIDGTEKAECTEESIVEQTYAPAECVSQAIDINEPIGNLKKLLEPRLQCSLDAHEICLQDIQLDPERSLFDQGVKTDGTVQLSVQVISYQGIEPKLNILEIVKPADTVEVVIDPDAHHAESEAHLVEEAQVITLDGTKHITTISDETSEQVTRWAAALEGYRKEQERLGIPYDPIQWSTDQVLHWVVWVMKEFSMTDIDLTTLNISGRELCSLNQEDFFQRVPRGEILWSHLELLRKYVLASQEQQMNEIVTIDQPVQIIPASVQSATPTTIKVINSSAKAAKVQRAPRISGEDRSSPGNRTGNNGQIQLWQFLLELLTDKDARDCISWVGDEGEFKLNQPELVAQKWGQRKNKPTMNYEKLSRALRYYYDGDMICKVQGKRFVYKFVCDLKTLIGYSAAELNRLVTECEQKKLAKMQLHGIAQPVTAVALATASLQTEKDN
Method in brief: as §1

ERG = molecular target: T4, ERG (Homo sapiens, UniProt P11308 1-479)
T4 sequence: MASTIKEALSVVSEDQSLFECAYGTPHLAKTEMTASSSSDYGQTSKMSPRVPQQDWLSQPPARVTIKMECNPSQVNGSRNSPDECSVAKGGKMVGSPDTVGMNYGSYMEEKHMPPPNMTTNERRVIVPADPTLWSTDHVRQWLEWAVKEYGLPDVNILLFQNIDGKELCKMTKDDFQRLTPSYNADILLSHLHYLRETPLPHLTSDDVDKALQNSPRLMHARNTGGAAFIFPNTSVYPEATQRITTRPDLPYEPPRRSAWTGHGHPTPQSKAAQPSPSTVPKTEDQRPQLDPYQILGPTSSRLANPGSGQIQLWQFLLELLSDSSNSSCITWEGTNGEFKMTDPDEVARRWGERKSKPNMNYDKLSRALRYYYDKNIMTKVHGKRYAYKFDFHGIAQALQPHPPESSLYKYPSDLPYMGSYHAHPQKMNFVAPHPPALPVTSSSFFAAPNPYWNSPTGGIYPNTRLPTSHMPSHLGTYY
Method in brief: as §1

ELF1 = ELF1 (Homo sapiens, UniProt P32519 1-619)
Method in brief: as §1

EHF = molecular target: T5, EHF (Homo sapiens, UniProt Q9NZC4 1-300)
T5 sequence: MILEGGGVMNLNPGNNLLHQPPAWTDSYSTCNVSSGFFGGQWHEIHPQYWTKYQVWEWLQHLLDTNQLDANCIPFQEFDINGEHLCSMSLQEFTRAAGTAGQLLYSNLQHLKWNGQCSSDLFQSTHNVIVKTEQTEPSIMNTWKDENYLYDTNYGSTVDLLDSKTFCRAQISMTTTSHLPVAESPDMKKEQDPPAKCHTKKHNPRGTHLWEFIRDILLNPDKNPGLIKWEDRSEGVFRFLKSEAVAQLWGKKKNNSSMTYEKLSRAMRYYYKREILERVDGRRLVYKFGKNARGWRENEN
Method in brief: as §1

SPI1 = SPI1 (Homo sapiens, UniProt P17947 1-270)
Method in brief: as §1

SPIB = SPIB (Homo sapiens, UniProt Q01892 1-262)
Method in brief: as §1

ELK3 = molecular target: T6, ELK3 (Homo sapiens, UniProt P41970 1-407)
T6 sequence: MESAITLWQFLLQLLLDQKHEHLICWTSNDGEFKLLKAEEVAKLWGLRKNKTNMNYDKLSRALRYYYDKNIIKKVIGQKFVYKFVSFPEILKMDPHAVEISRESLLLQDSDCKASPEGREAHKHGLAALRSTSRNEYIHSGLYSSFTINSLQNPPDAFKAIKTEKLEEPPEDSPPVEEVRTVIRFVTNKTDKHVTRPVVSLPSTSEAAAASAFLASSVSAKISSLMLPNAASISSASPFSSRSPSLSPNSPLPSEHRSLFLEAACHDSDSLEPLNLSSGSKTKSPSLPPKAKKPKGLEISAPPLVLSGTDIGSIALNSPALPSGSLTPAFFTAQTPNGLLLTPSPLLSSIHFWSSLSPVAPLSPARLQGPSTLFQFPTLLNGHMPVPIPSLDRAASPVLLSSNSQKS
Method in brief: as §1

Sequence of ELF1 (P32519 whole entry): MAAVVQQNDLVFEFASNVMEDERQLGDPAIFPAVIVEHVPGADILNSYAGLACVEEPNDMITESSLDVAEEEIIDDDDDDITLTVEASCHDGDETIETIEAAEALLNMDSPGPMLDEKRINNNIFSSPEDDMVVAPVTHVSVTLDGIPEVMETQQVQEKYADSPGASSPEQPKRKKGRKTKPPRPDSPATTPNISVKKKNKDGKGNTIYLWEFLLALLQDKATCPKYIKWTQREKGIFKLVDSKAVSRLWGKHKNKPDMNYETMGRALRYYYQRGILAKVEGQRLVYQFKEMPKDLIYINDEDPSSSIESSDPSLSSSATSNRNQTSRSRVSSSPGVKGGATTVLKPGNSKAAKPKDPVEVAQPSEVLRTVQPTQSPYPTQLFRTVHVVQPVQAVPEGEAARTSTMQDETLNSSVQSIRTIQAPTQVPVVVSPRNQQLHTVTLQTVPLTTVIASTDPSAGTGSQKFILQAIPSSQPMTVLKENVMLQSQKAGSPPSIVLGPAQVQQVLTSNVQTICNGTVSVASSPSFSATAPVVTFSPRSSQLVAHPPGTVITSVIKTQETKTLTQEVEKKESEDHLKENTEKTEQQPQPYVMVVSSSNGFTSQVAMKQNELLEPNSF
Sequence of SPIB (Q01892 whole entry): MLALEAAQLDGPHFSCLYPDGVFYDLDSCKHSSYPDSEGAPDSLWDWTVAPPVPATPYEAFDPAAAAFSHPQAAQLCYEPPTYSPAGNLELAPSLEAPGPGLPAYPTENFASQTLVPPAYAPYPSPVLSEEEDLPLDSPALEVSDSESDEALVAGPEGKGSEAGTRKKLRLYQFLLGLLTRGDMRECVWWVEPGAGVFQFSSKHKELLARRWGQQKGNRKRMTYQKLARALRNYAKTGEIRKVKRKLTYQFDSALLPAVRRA

Sequence: GAATAA
- binding signal (FLI1): 1.01 fold enrichment (6-mer frequency, TF over GST control)
- binding signal (ELK1): 1.08 fold enrichment (6-mer frequency, TF over GST control)
- binding signal (GABPA): 1.07 fold enrichment (6-mer frequency, TF over GST control)
- binding signal (ERG): 1.06 fold enrichment (6-mer frequency, TF over GST control)
- binding signal (ELF1): 1.09 fold enrichment (6-mer frequency, TF over GST control)
- binding signal (EHF): 1.09 fold enrichment (6-mer frequency, TF over GST control)
- binding signal (SPI1): 1.03 fold enrichment (6-mer frequency, TF over GST control)
- binding signal (SPIB): 1.11 fold enrichment (6-mer frequency, TF over GST control)
- binding signal (ELK3): 1.17 fold enrichment (6-mer frequency, TF over GST control)

Sequence: TCGTCT
- binding signal (FLI1): 1.52 fold enrichment (6-mer frequency, TF over GST control)
- binding signal (ELK1): 1.34 fold enrichment (6-mer frequency, TF over GST control)
- binding signal (GABPA): 1.43 fold enrichment (6-mer frequency, TF over GST control)
- binding signal (ERG): 1.34 fold enrichment (6-mer frequency, TF over GST control)
- binding signal (ELF1): 1.4 fold enrichment (6-mer frequency, TF over GST control)
- binding signal (EHF): 1.38 fold enrichment (6-mer frequency, TF over GST control)
- binding signal (SPI1): 1.26 fold enrichment (6-mer frequency, TF over GST control)
- binding signal (SPIB): 1.42 fold enrichment (6-mer frequency, TF over GST control)
- binding signal (ELK3): 1.23 fold enrichment (6-mer frequency, TF over GST control)

Sequence: TTCCTT
- binding signal (FLI1): 1.88 fold enrichment (6-mer frequency, TF over GST control)
- binding signal (ELK1): 1.79 fold enrichment (6-mer frequency, TF over GST control)
- binding signal (GABPA): 1.84 fold enrichment (6-mer frequency, TF over GST control)
- binding signal (ERG): 2.11 fold enrichment (6-mer frequency, TF over GST control)
- binding signal (ELF1): 1.96 fold enrichment (6-mer frequency, TF over GST control)
- binding signal (EHF): 2.02 fold enrichment (6-mer frequency, TF over GST control)
- binding signal (SPI1): 2.25 fold enrichment (6-mer frequency, TF over GST control)
- binding signal (SPIB): 2.01 fold enrichment (6-mer frequency, TF over GST control)
- binding signal (ELK3): 2.09 fold enrichment (6-mer frequency, TF over GST control)

Sequence: CTTTGG
- binding signal (FLI1): 1.15 fold enrichment (6-mer frequency, TF over GST control)
- binding signal (ELK1): 1.12 fold enrichment (6-mer frequency, TF over GST control)
- binding signal (GABPA): 1.21 fold enrichment (6-mer frequency, TF over GST control)
- binding signal (ERG): 1.07 fold enrichment (6-mer frequency, TF over GST control)
- binding signal (ELF1): 1.17 fold enrichment (6-mer frequency, TF over GST control)
- binding signal (EHF): 1.11 fold enrichment (6-mer frequency, TF over GST control)
- binding signal (SPI1): 1.21 fold enrichment (6-mer frequency, TF over GST control)
- binding signal (SPIB): 1.04 fold enrichment (6-mer frequency, TF over GST control)
- binding signal (ELK3): 1.13 fold enrichment (6-mer frequency, TF over GST control)

Sequence: TTAAAG
- binding signal (FLI1): 1.17 fold enrichment (6-mer frequency, TF over GST control)
- binding signal (ELK1): 1.11 fold enrichment (6-mer frequency, TF over GST control)
- binding signal (GABPA): 1.26 fold enrichment (6-mer frequency, TF over GST control)
- binding signal (ERG): 1.1 fold enrichment (6-mer frequency, TF over GST control)
- binding signal (ELF1): 1.19 fold enrichment (6-mer frequency, TF over GST control)
- binding signal (EHF): 1.18 fold enrichment (6-mer frequency, TF over GST control)
- binding signal (SPI1): 1.12 fold enrichment (6-mer frequency, TF over GST control)
- binding signal (SPIB): 1.19 fold enrichment (6-mer frequency, TF over GST control)
- binding signal (ELK3): 1.09 fold enrichment (6-mer frequency, TF over GST control)

Sequence: GCTCCG
- binding signal (FLI1): 1.37 fold enrichment (6-mer frequency, TF over GST control)
- binding signal (ELK1): 1.4 fold enrichment (6-mer frequency, TF over GST control)
- binding signal (GABPA): 1.35 fold enrichment (6-mer frequency, TF over GST control)
- binding signal (ERG): 1.36 fold enrichment (6-mer frequency, TF over GST control)
- binding signal (ELF1): 1.32 fold enrichment (6-mer frequency, TF over GST control)
- binding signal (EHF): 1.45 fold enrichment (6-mer frequency, TF over GST control)
- binding signal (SPI1): 1.25 fold enrichment (6-mer frequency, TF over GST control)
- binding signal (SPIB): 1.19 fold enrichment (6-mer frequency, TF over GST control)
- binding signal (ELK3): 1.44 fold enrichment (6-mer frequency, TF over GST control)

Sequence: CAATTC
- binding signal (FLI1): 1.33 fold enrichment (6-mer frequency, TF over GST control)
- binding signal (ELK1): 1.27 fold enrichment (6-mer frequency, TF over GST control)
- binding signal (GABPA): 1.19 fold enrichment (6-mer frequency, TF over GST control)
- binding signal (ERG): 1.29 fold enrichment (6-mer frequency, TF over GST control)
- binding signal (ELF1): 1.25 fold enrichment (6-mer frequency, TF over GST control)
- binding signal (EHF): 1.24 fold enrichment (6-mer frequency, TF over GST control)
- binding signal (SPI1): 1.24 fold enrichment (6-mer frequency, TF over GST control)
- binding signal (SPIB): 1.44 fold enrichment (6-mer frequency, TF over GST control)
- binding signal (ELK3): 1.2 fold enrichment (6-mer frequency, TF over GST control)
